Compounds without any hit were thinned out: in the full panel of roughly 79,000, 15% have a hit. Unmarked numbers belong to inactive results. Cut-off read from the data, not from the text of the source: active = growth inhibition above about 70%; inactive = the rest.
Test: NCI Yeast Anticancer Drug Screen. Data for the mlh1 rad18 strain (AID 175)
Settings: S. cerevisiae mlh1 rad18 strain growth inhibition; at 50.0 µM; active compounds read high
Outline: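 In this whole-cell yeast screen, a strain with altered DNA damage repair is challenged with compound, and its growth is measured against matched vehicle-treated controls.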
`O=[N+]([O-])/C(Cl)=C(\NCCO)C(Cl)=C(Cl)Cl` gave a growth inhibition of -2.3%. For `CN(C)CCNC(=O)c1ccc2nc3c(nc2c1)C(=O)c1ccccc1-3`, the growth inhibition was 15.9%. In the case of `Ic1ccc(N=Nc2ccccc2)cc1`, the growth inhibition is reported as -12.5%. Molecule `CC(=O)c1cccc(C)n1` has a growth inhibition of 36.7%. In the case of `C1CCCCCc2c(-c3n[nH]c4c3CCCCCCCCCC4)n[nH]c2CCCC1`, the growth inhibition is reported as 43.8%. Molecule `O=C(CCl)Nc1cc(Cl)c(Cl)cc1Cl` has a growth inhibition of 37%. `CCN(C(=O)c1ccc([N+](=O)[O-])cc1)C(c1ccccc1)P(=O)(c1ccccc1)c1ccccc1` (stereo not given) showed a growth inhibition of 1.45%. `O=C1CCSC(=S)N1c1ccc(F)cc1F` gave a growth inhibition of -1.15%. `Cc1ccc(C(=O)OCC2OC(Cl)CC2OC(=O)c2ccc(C)cc2)cc1` (stereo not given) showed a growth inhibition of -8.3%. Molecule `O=C1OCC/C1=C1/Nc2ccccc2NC1=O` has a growth inhibition of -13.8%. With `Cc1cc2c(=O)[nH]cnc2[nH]1` the growth inhibition was -1.15%. `O=NNc1ccc(Sc2ccccc2)cn1` gave a growth inhibition of 10.6%. With `CSCC[C@H]1C(=O)N=C(N)N1C(=O)OCc1ccccc1` the growth inhibition was 12.8%. Work on `CN(C)c1nc(=NCc2cccs2)ss1` yielded a growth inhibition of 65.7%. Work on `CC1(C#N)N(C(=O)c2ccccc2)c2ccccc2N1C(=O)c1ccccc1` yielded a growth inhibition of 24.9%. Work on `CCCOC(=O)CCCC1=NC2=CC=CC3=NC(C)=NC(=N1)N23` yielded a growth inhibition of -7.45%. `C=CCc1cc(OC)c2c(c1)C(OC)CC(c1ccc(OC)c(OC)c1)O2` (stereo not given) gave a growth inhibition of -17.9%. With `CC1C(O)=C(O)c2ccccc2N1O` (stereo not given) the growth inhibition was -10.7%. In the case of `CSCC(=O)c1ccccc1`, the growth inhibition is reported as 5.3%. Molecule `CC(=O)NC(Cc1c[nH]c2ccccc12)C(=O)Oc1ccc([N+](=O)[O-])cc1` (stereo not given) has a growth inhibition of 17.6%. `Cc1cc(Cc2ccc(N)c(C)c2)ccc1N` showed a growth inhibition of -2.45%. For `CC(C)C(O)C(C)(C)C(O)C#N` (stereo not given), the growth inhibition was 7.7%. Work on `CCCCC1(O)C(=O)N(c2ccccc2)N(c2ccccc2)C1=O` yielded a growth inhibition of 4.2%. `C[n+]1ccc(/C=C/c2c[nH]c3ccccc23)cc1` showed a growth inhibition of -8.3%. In the case of `COc1cc(/C=C2\C=Cc3ccccc32)ccc1N(C)C`, the growth inhibition is reported as -15.5%.

— PubChem BioAssay (NCI)
